For some assays here: Results with a measured potency or affinity are listed apart.
Experiments:
Parameters in all cases: scale not given: direction of the effect not stated beside the values
[1] = target: Protein translocase subunit SecA (Escherichia coli (strain K12)) (UniProt P10408); test: Assay to Identify E. coli SecA ATPase Inhibitors; type: functional; conditions: 30 µM
[2] = target: T1, Ubiquitin-activating enzyme e1, putative (Leishmania donovani (strain BPK282A1)) (UniProt E9BSI1); test: Leishmania donovani Ubiquitin Activating Enzyme (LdE1); type: functional; conditions: 30 µM
T1 sequence (whole entry): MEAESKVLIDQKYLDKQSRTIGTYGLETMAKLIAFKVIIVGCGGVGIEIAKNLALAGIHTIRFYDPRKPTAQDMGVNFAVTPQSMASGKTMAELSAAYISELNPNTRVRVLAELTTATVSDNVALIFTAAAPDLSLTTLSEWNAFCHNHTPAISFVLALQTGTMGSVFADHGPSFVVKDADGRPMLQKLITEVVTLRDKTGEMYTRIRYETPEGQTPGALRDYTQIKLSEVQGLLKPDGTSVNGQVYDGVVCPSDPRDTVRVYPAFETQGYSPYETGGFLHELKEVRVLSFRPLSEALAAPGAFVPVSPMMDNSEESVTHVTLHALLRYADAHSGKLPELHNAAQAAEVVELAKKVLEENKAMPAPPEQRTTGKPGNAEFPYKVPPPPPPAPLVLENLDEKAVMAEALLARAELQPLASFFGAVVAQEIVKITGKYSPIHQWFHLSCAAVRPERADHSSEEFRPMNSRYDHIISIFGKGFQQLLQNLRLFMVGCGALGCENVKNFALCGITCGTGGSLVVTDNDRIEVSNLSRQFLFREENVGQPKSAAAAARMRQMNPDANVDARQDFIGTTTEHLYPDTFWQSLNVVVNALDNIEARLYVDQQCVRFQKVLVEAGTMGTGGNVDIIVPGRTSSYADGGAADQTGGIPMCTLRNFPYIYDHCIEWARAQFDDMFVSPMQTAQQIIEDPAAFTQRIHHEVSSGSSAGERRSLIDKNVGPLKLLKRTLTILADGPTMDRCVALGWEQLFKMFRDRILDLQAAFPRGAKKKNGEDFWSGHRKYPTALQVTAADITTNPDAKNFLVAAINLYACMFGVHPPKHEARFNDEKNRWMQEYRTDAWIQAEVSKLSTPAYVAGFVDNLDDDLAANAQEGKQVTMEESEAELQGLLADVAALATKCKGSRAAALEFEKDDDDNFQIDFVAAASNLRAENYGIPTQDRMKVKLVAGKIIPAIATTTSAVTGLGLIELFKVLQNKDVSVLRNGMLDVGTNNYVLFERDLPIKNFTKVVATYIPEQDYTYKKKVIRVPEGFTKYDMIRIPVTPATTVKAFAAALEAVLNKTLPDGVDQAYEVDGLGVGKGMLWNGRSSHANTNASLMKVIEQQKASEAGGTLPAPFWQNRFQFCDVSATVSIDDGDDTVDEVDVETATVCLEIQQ

[3] = target: AMP-activated protein kinase, AMPK (Homo sapiens) (UniProt P54646+O43741+P54619+Q9UGJ0+Q9Y478+Q13131+Q9UGI9); test: AMP-dependent Kinase enzyme assay. An in vitro enzyme assay that detects ADP turnover that is directly proportional to AMPK activity. This uses naive AMPK that is activated during the assay with MK-8722; type: functional; conditions: 30 µM
[4] = target: Sialic acid-binding Ig-like lectin 9 (Homo sapiens) (UniProt Q9Y336); test: Hs-Siglec9 ALPHAscreen SOP 20170721; conditions: 10 µM
Trypanosoma cruzi = test: Trypanosoma cruzi phosphomannomutase and mannose-1-phosphate guanylyltransferase assay; type: functional; conditions: 10 µM
[5] = target: T2, Arginase-2, mitochondrial (Homo sapiens) (UniProt P78540); test: in vitro enzyme assay to detect the production of urea directly proportional to the activity of Arginase II; type: functional; conditions: 33.3 µM; note: in the data most compounds retested in dose-response had high values
T2 sequence (whole entry): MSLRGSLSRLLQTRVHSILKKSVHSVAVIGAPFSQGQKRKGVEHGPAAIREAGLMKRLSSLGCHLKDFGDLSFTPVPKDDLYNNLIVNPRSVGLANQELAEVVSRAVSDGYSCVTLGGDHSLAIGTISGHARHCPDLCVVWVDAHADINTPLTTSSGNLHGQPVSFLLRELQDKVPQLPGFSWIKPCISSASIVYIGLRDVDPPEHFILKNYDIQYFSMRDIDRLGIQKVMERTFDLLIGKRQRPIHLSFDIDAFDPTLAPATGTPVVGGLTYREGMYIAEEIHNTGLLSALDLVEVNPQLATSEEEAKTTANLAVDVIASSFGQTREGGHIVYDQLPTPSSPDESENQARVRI

[6] = target: T3, Proteasome subunit beta (Trypanosoma cruzi) (UniProt O96673); test: Trypanosoma cruzi proteasome chymotrypsin-like activity (TcProtChymo) assay.; note: in the data most compounds retested in dose-response had high values; type: functional; conditions: 9.37 µM
T3 sequence (whole entry): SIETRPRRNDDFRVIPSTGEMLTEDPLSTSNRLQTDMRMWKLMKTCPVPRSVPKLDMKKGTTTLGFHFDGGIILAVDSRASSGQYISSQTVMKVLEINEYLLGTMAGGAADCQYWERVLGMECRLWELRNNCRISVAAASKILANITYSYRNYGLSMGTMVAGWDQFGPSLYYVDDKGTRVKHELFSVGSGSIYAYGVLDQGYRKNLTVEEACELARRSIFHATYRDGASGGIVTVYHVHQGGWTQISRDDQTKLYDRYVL

Homo sapiens = species: Homo sapiens; test: To identify inhibition of the IFN signalling (Jak-Stat) pathway via expression of an eGFP reporter gene under the control of an IFN-stimulated response element (ISRE) containing MxA promoter.; type: functional; conditions: 30 µM
[7] = target: T4, Tyrosyl-tRNA synthetase, putative (Trypanosoma cruzi (strain CL Brener)) (UniProt Q4DSP6); test: Trypanosoma cruzi tyrosyl tRNA synthetase (TcYRS) _High Tyrosine SOP; type: functional; conditions: 30 µM; note: in the data most compounds retested in dose-response had high values
T4 sequence (whole entry): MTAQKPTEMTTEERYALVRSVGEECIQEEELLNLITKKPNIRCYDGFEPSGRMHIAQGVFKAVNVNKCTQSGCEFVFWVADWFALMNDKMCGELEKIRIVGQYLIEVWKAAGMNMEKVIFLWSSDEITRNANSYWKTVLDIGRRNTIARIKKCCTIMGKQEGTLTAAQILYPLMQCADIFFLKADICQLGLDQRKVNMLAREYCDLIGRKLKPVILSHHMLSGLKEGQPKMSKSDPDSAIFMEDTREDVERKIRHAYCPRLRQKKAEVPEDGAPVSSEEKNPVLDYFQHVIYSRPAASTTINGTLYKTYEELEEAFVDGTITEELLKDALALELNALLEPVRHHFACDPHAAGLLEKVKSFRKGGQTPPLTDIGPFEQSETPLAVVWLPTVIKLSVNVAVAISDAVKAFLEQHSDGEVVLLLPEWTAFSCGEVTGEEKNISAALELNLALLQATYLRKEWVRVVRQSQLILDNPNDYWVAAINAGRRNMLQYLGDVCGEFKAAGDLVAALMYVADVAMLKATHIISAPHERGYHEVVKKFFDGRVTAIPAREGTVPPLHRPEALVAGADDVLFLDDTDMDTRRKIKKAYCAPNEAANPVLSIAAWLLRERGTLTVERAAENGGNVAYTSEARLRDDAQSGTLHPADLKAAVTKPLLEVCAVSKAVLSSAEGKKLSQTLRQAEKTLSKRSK

[8] = target: T4, Tyrosyl-tRNA synthetase, putative (Trypanosoma cruzi (strain CL Brener)); test: Trypanosoma cruzi tyrosyl tRNA synthetase (TcYRS) SOP; type: functional; conditions: 30 µM
[9] = target: Chromo domain-containing protein 1 (Saccharomyces cerevisiae (strain ATCC 204508 / S288c) (Baker's yeast)) (UniProt P32657); test: ScCHD-1 Enzyme Inhibition Assay; type: functional; conditions: 30 µM; note: in the data most compounds retested in dose-response had high values
Sequence of Chromo domain-containing protein 1 (Saccharomyces cerevisiae (strain ATCC 204508 / S288c) (Baker's yeast)) (P32657 whole entry, the tested form may be a part): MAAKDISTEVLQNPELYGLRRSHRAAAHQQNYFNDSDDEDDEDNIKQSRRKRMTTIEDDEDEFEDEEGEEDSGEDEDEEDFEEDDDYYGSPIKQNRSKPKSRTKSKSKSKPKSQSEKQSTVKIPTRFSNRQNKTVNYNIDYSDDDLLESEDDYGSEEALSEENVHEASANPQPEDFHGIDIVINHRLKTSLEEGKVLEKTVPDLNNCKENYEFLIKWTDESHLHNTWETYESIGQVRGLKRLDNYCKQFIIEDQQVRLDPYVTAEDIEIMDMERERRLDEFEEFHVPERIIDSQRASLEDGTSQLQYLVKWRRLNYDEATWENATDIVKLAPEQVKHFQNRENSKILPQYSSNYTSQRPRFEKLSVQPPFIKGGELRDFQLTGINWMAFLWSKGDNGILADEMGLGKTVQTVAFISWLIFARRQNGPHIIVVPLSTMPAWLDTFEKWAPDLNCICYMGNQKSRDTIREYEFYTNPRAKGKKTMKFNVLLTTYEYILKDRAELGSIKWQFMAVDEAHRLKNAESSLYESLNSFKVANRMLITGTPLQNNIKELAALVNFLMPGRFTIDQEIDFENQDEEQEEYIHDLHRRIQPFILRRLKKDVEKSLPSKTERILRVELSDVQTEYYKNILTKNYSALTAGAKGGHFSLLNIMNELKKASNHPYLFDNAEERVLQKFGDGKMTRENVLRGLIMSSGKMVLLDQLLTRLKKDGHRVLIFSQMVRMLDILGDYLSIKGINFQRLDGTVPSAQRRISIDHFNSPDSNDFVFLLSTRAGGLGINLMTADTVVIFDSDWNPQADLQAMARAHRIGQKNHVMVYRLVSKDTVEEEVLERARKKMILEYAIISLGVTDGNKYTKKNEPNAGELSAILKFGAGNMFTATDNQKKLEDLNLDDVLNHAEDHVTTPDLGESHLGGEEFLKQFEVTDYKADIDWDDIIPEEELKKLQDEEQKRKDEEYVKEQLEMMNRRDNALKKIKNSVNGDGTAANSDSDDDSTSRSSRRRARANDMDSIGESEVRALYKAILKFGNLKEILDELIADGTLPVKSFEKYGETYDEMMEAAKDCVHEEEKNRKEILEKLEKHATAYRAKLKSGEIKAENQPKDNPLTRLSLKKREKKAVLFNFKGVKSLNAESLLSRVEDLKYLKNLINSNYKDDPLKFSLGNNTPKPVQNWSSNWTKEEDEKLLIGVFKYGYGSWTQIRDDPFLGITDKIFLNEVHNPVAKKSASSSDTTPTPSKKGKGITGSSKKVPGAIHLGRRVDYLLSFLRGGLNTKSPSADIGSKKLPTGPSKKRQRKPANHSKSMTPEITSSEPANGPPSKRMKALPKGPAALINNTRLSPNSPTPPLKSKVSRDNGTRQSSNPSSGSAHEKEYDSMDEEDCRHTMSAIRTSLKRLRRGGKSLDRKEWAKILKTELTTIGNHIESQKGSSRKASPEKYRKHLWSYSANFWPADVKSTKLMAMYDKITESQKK

Sequence of Sialic acid-binding Ig-like lectin 9 (Homo sapiens) (Q9Y336 whole entry): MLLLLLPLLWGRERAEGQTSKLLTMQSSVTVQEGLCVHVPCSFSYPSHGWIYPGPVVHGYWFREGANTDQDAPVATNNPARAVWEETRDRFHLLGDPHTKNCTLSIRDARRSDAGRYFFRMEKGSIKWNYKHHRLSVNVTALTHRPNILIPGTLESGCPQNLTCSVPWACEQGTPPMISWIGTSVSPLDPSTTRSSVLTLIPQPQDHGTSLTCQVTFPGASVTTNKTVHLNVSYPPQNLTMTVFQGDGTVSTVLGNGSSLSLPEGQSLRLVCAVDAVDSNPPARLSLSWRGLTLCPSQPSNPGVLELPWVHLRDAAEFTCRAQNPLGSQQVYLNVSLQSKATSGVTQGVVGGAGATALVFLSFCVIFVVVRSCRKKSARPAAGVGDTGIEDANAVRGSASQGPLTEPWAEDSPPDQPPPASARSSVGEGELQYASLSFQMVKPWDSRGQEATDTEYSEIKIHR
Sequence of Protein translocase subunit SecA (Escherichia coli (strain K12)) (P10408 whole entry): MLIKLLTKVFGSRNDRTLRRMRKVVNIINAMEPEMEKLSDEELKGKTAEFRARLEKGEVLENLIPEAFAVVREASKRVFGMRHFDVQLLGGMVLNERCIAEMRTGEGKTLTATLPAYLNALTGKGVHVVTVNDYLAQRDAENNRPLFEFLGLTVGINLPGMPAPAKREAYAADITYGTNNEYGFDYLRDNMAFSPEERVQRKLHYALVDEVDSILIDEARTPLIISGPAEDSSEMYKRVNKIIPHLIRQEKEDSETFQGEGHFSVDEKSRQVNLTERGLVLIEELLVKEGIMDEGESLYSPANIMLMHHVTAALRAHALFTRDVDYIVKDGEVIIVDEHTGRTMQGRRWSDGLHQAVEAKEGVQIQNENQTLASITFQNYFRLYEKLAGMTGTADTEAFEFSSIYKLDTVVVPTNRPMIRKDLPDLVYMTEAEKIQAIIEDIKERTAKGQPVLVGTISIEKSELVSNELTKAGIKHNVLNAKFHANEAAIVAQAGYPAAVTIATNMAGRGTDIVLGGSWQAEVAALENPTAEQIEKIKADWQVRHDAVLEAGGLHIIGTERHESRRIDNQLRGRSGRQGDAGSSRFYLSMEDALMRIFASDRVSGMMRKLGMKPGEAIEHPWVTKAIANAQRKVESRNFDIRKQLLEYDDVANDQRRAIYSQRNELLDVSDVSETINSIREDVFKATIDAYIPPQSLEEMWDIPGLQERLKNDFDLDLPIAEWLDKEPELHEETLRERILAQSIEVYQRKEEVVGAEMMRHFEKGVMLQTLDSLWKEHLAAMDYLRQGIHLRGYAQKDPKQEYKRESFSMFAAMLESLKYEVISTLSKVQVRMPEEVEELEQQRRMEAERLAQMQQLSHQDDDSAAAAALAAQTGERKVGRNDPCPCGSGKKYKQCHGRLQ

| Structure (SMILES) | Percent Effect [1] | Percent Effect [2] | Percent Effect [3] | Percent Effect [4] | Percent Effect (Trypanosoma cruzi) | Percent Effect [5] | Percent Effect [6] | Percent Effect (Homo sapiens) | Percent Effect [7] | Percent Effect [8] | Percent Effect [9] |
| --- | --- | --- | --- | --- | --- | --- | --- | --- | --- | --- | --- |
| Cc1cccc(C(=O)N(C)Cc2cc(Br)cs2)n1 | -6.38% | 5.26% | 7.43% | 4.27% | 4.77% | 0% | 12.8% | -26.6% | 4.25% | 7.79% | 0.914% |
| CCc1n[nH]c(C2CN(CCc3cccs3)CCO2)n1 (stereo not given) | -7.68% | 11.4% | -4.38% | -6.28% | 3.38% | -1.94% | 8.06% | -6.82% | 2.08% | 17.7% | -43.9% |
| Cc1cncc(C(=O)N2CCCC(C(=O)CCc3ccccc3)C2)c1 (stereo not given) | 3.06% | 2.74% | 1.42% | 1.76% | -5.88% | 4.54% | 19.2% | 14.7% | 4.3% | 15% | -12.2% |
| COc1ccc2nnc(CCCC(=O)NCc3cccn3C)n2n1 | -2.1% | 22.7% | -8.56% | 0.257% | 1.57% | 0.176% | 17.4% | -1.92% | 8.47% | -41% | -12% |
| CCn1cc(CN(C)S(=O)(=O)c2ccc(NC(C)=O)cc2)cn1 | 2.78% | 14.7% | 5.54% | -0.366% | -2.95% | -15% | 7.39% | 18% | 1.06% | 7.69% | -7.39% |
| Cc1nn(C)c(N2CCOCC2)c1CNC(C)c1cccnc1 (stereo not given) | -3.55% | 6.94% | -10.5% | 21.7% | 2.62% | 7.95% | 11.4% | -22.8% | 3.16% | 10.3% | -6.39% |
| CC(C)(O)CN1CCN(C(=O)c2sccc2C2CC2)CC1 | -3.28% | 6.33% | 9.46% | 2.31% | -2.56% | 4.09% | 4.97% | 1.7% | 3.12% | 2.53% | -6.63% |
| CC1=N[C@@]2(CC[C@@H]3CN(S(=O)(=O)CC(C)C)C[C@@H]32)C(=O)N1CC(C)C | -5.41% | 5.41% | 5.56% | -6.18% | -2.64% | 2.23% | 23.8% | -9.78% | 3.24% | 10.3% | -0.878% |
| Cc1nn(CC(=O)N2CCC(Nc3cccnn3)CC2)c(C)c1Cl | -7.99% | 10.5% | -2.51% | 1.71% | 10.3% | -4.6% | 4.68% | 14.1% | 6.37% | 19.5% | -11.8% |
| CCN1CCn2c(C)cnc2C12CCN(C(=O)CC(C)C)CC2 | -1.23% | 10.7% | 6.38% | -1.92% | -4.83% | -59% | 18.1% | 1.06% | 0% | 5% | -5.61% |

Source: ChEMBL document CHEMBL3988442, “University of Dundee, Small-Polar-MMV Screening Library” (2021)
